# This is a sample that favours compounds with a hit; in the whole collection about 3.1% have one here.
# BoNT-A LC inh2 = BoNT/A light chain protease inhibitors, primary screen, biochemical, flow cytometry, MLPCN library; inhibition, % at 10 µM; 0.17% of 360,000 active; multiplex microsphere protease substrate cleavage; note: plate controls were buffer without enzyme for full effect and enzyme alone for no effect
# Anthrax LF inh2 = Bacillus anthracis LF protease inhibitors, primary screen, biochemical, multiplex microsphere, MLPCN library. inhibition, % at 10 µM. Lethal factor (Bacillus anthracis), P15917. 0.12% of 360,000 active. AID 588501, 2011. multiplex microsphere protease cleavage assay; note: plate controls were buffer without enzyme for full effect and enzyme alone for no effect
# Target sequence (P15917 whole entry, looked up): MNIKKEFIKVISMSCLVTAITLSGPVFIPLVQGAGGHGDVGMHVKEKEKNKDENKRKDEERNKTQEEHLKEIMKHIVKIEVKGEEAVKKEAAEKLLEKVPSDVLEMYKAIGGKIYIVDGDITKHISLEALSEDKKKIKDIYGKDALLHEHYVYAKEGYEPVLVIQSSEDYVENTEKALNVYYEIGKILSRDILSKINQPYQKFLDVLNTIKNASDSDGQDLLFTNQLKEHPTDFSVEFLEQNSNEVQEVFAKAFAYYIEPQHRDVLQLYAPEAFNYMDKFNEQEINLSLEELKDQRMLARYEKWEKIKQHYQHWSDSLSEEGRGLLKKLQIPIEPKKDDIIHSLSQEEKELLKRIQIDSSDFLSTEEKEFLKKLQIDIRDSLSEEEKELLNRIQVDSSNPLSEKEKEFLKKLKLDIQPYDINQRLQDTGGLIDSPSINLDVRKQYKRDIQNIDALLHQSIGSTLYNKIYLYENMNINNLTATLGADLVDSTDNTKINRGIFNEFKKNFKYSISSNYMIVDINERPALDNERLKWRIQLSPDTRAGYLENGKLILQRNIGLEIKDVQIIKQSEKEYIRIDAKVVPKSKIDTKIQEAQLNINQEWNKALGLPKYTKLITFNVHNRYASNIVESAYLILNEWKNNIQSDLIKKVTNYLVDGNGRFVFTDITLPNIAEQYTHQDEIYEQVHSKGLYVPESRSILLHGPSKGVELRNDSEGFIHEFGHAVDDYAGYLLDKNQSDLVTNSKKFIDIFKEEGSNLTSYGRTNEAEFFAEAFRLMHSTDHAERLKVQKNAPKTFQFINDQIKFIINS
# Bead autofluor = counter-screen for toxin protease inhibitors: compound fluorescence; fluorescence intensity (no concentration beside the values); AID 624483; compound autofluorescence counterscreen, microsphere flow cytometry; stronger effect = higher value; 3.1% of 360,000 active; in the data active = fluorescence intensity above about 16000; inconclusive = no clear call, values can overlap the other calls
# PriA SSB inh = inhibitors of Klebsiella pneumoniae PriA binding to SSB C-terminal tail, primary screen, biochemical, AlphaScreen; 0.6% of 430,000 active; inhibition, % at 33 µM; AlphaScreen SSBct-PriA binding, biotinylated peptide; PriA–SSB C-terminal tail interaction (Klebsiella pneumoniae); in the data active = inhibition mostly above about 37%, no sharp cut-off; inactive = mostly below about 20%;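 note: plate controls were negative control peptide for no effect and reference peptide for full effect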
# BoNT F protease = BoNT/F light chain protease inhibitors, primary screen, biochemical, flow cytometry, MLPCN library; AID 588497, 2011; 0.22% of 360,000 active; Botulinum neurotoxin type F light chain protease (Clostridium botulinum); inhibition, % at 10 µM; Multiplex microsphere protease cleavage assay; in the data active = inhibition above about 35%, passing the limit was not always enough; inconclusive = no clear call, values can overlap the other calls; note: plate controls were buffer without enzyme for full effect and enzyme alone for no effect
# Numbers without * were called inactive; ? = inconclusive; nt = no result shown; ! = a repeat was not active. Cut-off read from the data, not from the text of the source, unless noted: active = inhibition above about 30%; inconclusive = no clear call, values can overlap the other calls; inactive = below that.
SMILES,BoNT-A LC inh2,Anthrax LF inh2,Bead autofluor,PriA SSB inh,BoNT F protease
C(=N\c1nc2ccccc2[nH]1)/c1cccs1,?,-2,23619*,nt,-2
Cc1cc(NC(=O)c2cc(C)n(C)n2)n(-c2ccccc2)n1,nt,nt,nt,-13,nt
CO/N=C/c1ccc(N2CCN(C(=O)c3ccc(C)cc3)CC2)c([N+](=O)[O-])c1,-4,-5,24171*,nt,-4
CCCCOC(=O)Nc1cccc(C(C)=O)c1,0,-3,16653*,-4,-2
O=C(NCc1ccc(F)cc1)N[C@@H](Cc1ccccc1)C(=O)O,2,-1,22456*,3,2
Cc1cc(C)cc(OCCNS(=O)(=O)c2cc(C)ccc2C)c1,nt,nt,nt,-27,nt
COc1ccc(C)cc1NCc1ccc([N+](=O)[O-])cc1,1,-9,3541,40*,-20
Nc1c(C(=O)c2ccccc2)oc2ccccc12,-1,-2,3626,10,7
COC(=O)c1sccc1N(Cc1cccc(F)c1)S(C)(=O)=O,nt,nt,nt,-2,nt
Cc1csc(NC(=O)C2CCN(C(=O)c3ccccc3C)CC2)n1,0,-1,4158,1,2
O=C(Nc1nc2c(s1)CCC2C(=O)N1CCN(c2ccccc2F)CC1)c1ccc2c(c1)OCO2 (configuration not stated),nt,nt,nt,-1,nt
CCOC(=O)c1snc2c(=O)[nH]cnc12,-7,-4,18607*,-5,-13
CC1(C)CC(=O)c2c(nc(SCC(=O)Nc3nc(-c4ccccc4)ns3)c(C#N)c2-c2ccccc2)C1,nt,nt,nt,1,nt
O=C(COc1ccc(Cl)cc1)Nc1nnc(CS(=O)(=O)c2ccccc2)o1,nt,nt,nt,-13,nt
O=C(C1COc2ccccc2O1)N1CCN(S(=O)(=O)c2ccccc2)CC1 (configuration not stated),-2,0,4636,1,-3
CNC(=O)CCc1nc2sc3c(c2c(=O)[nH]1)CCC(C(C)(C)C)C3 (configuration not stated),nt,nt,nt,-14,nt
Cc1nc2nc(CNC(=O)OC(C)(C)C)nn2c(C)c1CCC(=O)Nc1ccc2c(c1)OCO2,0,-1,5376,-4,-4
Cc1ccc2c(c1)N(CCC(=O)NCCN1CCOCC1)C(=O)CO2,-1,0,20041*,0,-3
CS(=O)(=O)c1ccc(CC(=O)Nc2nnc(-c3ccc4c(c3)OCO4)o2)cc1,nt,nt,nt,-20,nt
CC(C)(C)OC(=O)N1CCCC(C(=O)Nc2cnn(CC3COc4ccccc4O3)c2)C1 (configuration not stated),nt,nt,nt,-3,nt
COc1ccc(CCS(=O)(=O)NCC2(c3cccs3)CC2)cc1,nt,nt,nt,-17,nt
O=C(CC1SC(=O)NC1=O)NNC(=O)c1ccccc1O (configuration not stated),nt,nt,nt,-8,nt
O=C(CSc1nc2c(c(=O)[nH]1)CCCC2)N1CCOCC1,nt,nt,nt,11,nt
O=C1O[C@]2(CCCN(C(=O)c3cncc(Br)c3)C2)c2ccccc21,nt,nt,nt,5,nt
COc1ccc(C(C(=O)NC2CCCC2)N(C(=O)c2snc(-c3ccc(F)cc3)c2N)c2cccc(F)c2)cc1 (configuration not stated),-2,-2,23994*,-16,-1
SMILES,BoNT-A LC inh2,Anthrax LF inh2,Bead autofluor,PriA SSB inh,BoNT F protease
Cc1ccc2c(c1C)NC(C(=O)O)C1CC=CC21 (configuration not stated),?,?,4176,16,?
O=Cc1cn(Cc2ccc(F)cc2)c2ccccc12,0,-1,2119,-20,-3
O=C(c1ccco1)N(CC1CCCO1)c1nc(-c2ccccc2)cs1 (configuration not stated),0,3,5658,-8,-8
COC(=O)C(=O)CC(=O)c1cccn1C,nt,nt,nt,0,nt
CCOCCCNC(=S)NNC(=O)CCn1nc(C)c(Br)c1C,-5,-1,24089*,-7,-5
CCCOC(=O)Nc1ccc(N2CCCCC2)cc1,2,-3,22287*,8,1
CCOC(=O)Cn1c2nc3ccccc3nc2c2cccc(C)c21,nt,nt,nt,-52,nt
Cc1ccc(N2C(=O)CC(Cc3cc(C)cc(C)c3)C2=O)cc1 (configuration not stated),-1,-6,4208,-13,-2
CCCNC(=O)c1c(N)n(-c2ccc3c(c2)OCO3)c2nc3ccccc3nc12,?,-4,21855*,4,-1
O=C(NNC1CC(=O)N(c2ccccc2)C1=O)c1ccco1 (configuration not stated),0,2,4389,1,-1
O=C(CN1C(=O)COc2ccccc21)NCc1ccc(C(=O)O)cc1,1,1,22844*,-12,2
COc1ccc(S(=O)(=O)CCCC(=O)Nc2nc3c(s2)Cc2ccccc2-3)cc1,nt,nt,nt,-5,nt
O=C(CNC(=O)c1ccco1)OCC(=O)c1ccc2c(c1)CCCC2,-2,1,17018*,-10,-6
Cc1onc(-c2ccccc2)c1C(=O)Nc1sc2c(c1C(N)=O)CCC2,1,-8,8435,14,-14
O=C(Nc1nc(-c2cc(Cl)sc2Cl)cs1)c1ccc(Br)s1,0,-4,3034,44*!,1
Cc1cc2ncc3c(n2n1)CCN(C(=O)c1ccoc1)C3,nt,nt,nt,-2,nt
CN1C(=O)/C(=C\c2ccc(N(C)C)cc2)OC1=S,12,7,7782,-15,22
COc1ccc(N(CC(O)CN2C(=O)NC(C)(C)C2=O)S(=O)(=O)c2ccccc2)cc1 (configuration not stated),-1,0,23290*,7,-2
Cc1cc(C(=O)CSc2nnc3scc(-c4ccc(Cl)cc4)n23)c(C)n1-c1ccccc1F,nt,nt,nt,-11,nt
O=C(O)c1cccn2ccnc12,nt,nt,nt,48*,nt
O=C(CCn1cnc2ccccc2c1=O)N1CCN(c2ccc(-n3cncn3)nn2)CC1,nt,nt,nt,-10,nt
Cc1c([N+](=O)[O-])c(C(=O)N2CCCC2)nn1C,1,-12,22515*,4,-1
CCOC(=O)C1CCCN(CC(=O)NC2CC2)C1 (configuration not stated),-2,-3,16644*,-6,2
Cc1onc(-c2ccccc2Cl)c1C(=O)Nc1nc2c(s1)COCC2,nt,nt,nt,-8,nt
O=C1NN(c2ccccc2)C(=O)/C1=C\c1ccccc1OCC(=O)N1CCOCC1,5,-17,21121*,-1,4
c1ccc(-c2n[nH]c(-c3ccccn3)n2)nc1,-4,0,7944,93*,-21

# Source: PubChem
